These results are taken from the supplement of paper PMC11417369.

The full ranking holds about 25,000 sequences; the median of “ln(normalized median fluorescence intensity)” is about 6.7, and the highest 2% start at about 10. For the sample, the highest values were picked, then their nearest neighbours and some sequences at random.

The assay concerns PfHDP1 homeodomain (GST-tagged). Nature of the assay: gcPBM binding intensity (ln(normalized median fluorescence intensity)); higher = stronger DNA binding. The essentials:
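Binding of GST-tagged P. falciparum DNA-binding domains, expressed in E. coli and used at about 25 μg on average, was carried out for 1 h in 1× PBS containing 1% milk, 0.2 mg/ml BSA, 0.5% salmon testes DNA and 0.03% Triton X-100. The target was an Agilent 4 × 180k array of primer-extended double-stranded 36-bp intergenic genomic probes plus negative controls, read with Alexa488 anti-GST antibody at 488 nm. Binding intensity is the highest Masliner-normalised natural-log median intensity across replicate spots of either probe orientation.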
As to “TGTGTCAAATAATTAATGTCATATATATTTTGTATA [CACACA_negctrl_site1479]”, the “gcPBM binding intensity (ln)” value turned out to be 6.11.
With “TTATTTTCTTTCTATGCACACGCACGTATTTGCCCA [CACACA_site9104]” the figure was 9.79.
For “TTATTTACATCAAGTACATGCAGTAAAAAAAAAAAA [TGCATGCA_site351]”, the “gcPBM binding intensity (ln)” value was 6.41.
With “TATTAATTATAAGATGCATGTGCAAAAATATGTTCC [TGCATGCA_site51]” the figure was 10.2; with “GAAAAGCATAGATGCACACATATATATATATATATA [CACACA_site2169]”, 9.77; with “CGCGAACATACATACACACACATATTTATATAGGTA [CACACA_site6241]”, 6.69.
With “TTCTGCAGCAATGTTTTTTTTAAATATTTATATGGT [CACACA_negctrl_site1815]” the figure was 6.51; with “AAAAAAAAGTTAAGCACACACATGAATAAATAATAC [CACACA_site840]”, 6.94.
With “TATATATATATATATATTAATAATTAATATAAAAGA [XGTACX_negctrl_site32]” the figure was 9; with “TTCTTTTTCCAATTTGCACACCACAAAATTATATAT [CACACA_site2909]”, 10.6.
As to “TATGTGTATAATAAAAGTACATATATTATTATATAA [XGTACX_site8556]”, the “gcPBM binding intensity (ln)” value is 6.35.
The result for “TATACATATGTATGCACACATACATACACATAGAAT [CACACA_site3480]” reads 9.51; that for “CATATACTTCTGTGCACACGAATATTTTTCTTCTTC [CACACA_site1407]”, 11.2.
Take “TATATATATATATATGCATGTACATATATTTGTTAT [TGCATGCA_site379]”: the “gcPBM binding intensity (ln)” value was 9.2.
With “TATAATCTAACATAATGTACATGTATATGCACTTTA [XGTACX_site369]” the figure was 8.43; with “TTTTTTTTTTTTTTTTGTACATATTTTTAAACTATA [XGTACX_site2897]”, 6.24; with “AACTTAAAAAATAAATGTACATAAATATAAACATAT [XGTACX_site2987]”, 6.59.
The result for “CACTTAAAAAAAATACGTACACATATATATATATAT [XGTACX_site2054]” reads 9.39; that for “GATTCATCTAAACACCGTACATATTATATATATATA [XGTACX_site6030]”, 8.65.
The result for “ACACAAAACAAAAAGGTGCTGTATAAATGGGTGTAT [GTGCAC_site9905]” reads 7.
Turning to “ATTATCCATGCATTTACACACACACCCAAAAAAATT [CACACA_site4101]”, the “gcPBM binding intensity (ln)” value was found to be 7.67.
The result for “TATATATTTCAATAATGTACATATAATATATATATT [XGTACX_site4124]” reads 6.6.
Consider “TATTTGTAAATCGATACACACATATATCTTAATATA [CACACA_site4273]”, for which the “gcPBM binding intensity (ln)” value is 6.28.
With TAATAAAATATGTACGTGCACATAATTATACTAAAA the figure was 10.5; with “TAAAAATATATACATACATGCATACATATATATGTA [TGCATGCA_site774]”, 6.47; with “ATAATATTTAGGTGTGCACACAAACATACATATATA [CACACA_site9120]”, 10.9.
The result for “AAAAGTTGTATTTGCACACATAAAAAAAAGATATTA [CACACA_site3840]” reads 10.3; that for “AAAAAAAAAAAAAAAAGTACACATCATTTTATGAAA [XGTACX_site1402]”, 6.41; that for “TTTTATATTTTATGCACACTTATAAGAAATATGTAC [CACACA_site3040]”, 10.6.
The result for “TTTTGTTTATGTGTGCATTATATTATATTTTTTATT [TGCATGCA_negctrl_site146]” reads 10.2.
Turning to “TATCCTTATATTTGCACACACACACCCTAAAATGAA [CACACA_site1029]”, the “gcPBM binding intensity (ln)” value turned out to be 10.6.
Regarding “AATCTAATTAAAATCACACATATATTCGTCGTAATA [CACACA_site5855]”, the “gcPBM binding intensity (ln)” value came to 6.05.
In the case of “CTATTTTATATGTGCACACATATACACCCACAAATA [CACACA_site1131]”, the “gcPBM binding intensity (ln)” value came to 10.1.
Take “ATTTATAAAATTAATGCACACATCAGCATTTATAAA [CACACA_site1025]”: the “gcPBM binding intensity (ln)” value came to 10.6.
With “TATACTTGTAAATGCACACATAAGATGCGACTAATG [CACACA_site2118]” the figure was 9.37.
As for “ATATTTATAAATTGCACACAAATAATAACATTCTAT [CACACA_site2357]”, the “gcPBM binding intensity (ln)” value worked out at 10.4.
As to “ACTAGACAAAATATAATGCACACTATTATTTTTATT [CACACA_site2726]”, the “gcPBM binding intensity (ln)” value worked out at 10.6.
The result for “ATTTTAAATGTTATGCGTACATATTAATCCTACTTA [XGTACX_site1344]” reads 6.69; that for “ATATTAAGTTTTATTACACACTCTCAATTTTTATTT [CACACA_site4206]”, 6.63; that for “ATAATAAAAAAAAATGCACACATATATATATATATA [CACACA_site8766]”, 9.5.
In the case of “AAATAAAATTATAATACATGCATACATACATATATA [TGCATGCA_site69]”, the “gcPBM binding intensity (ln)” value was determined as 6.3.
Regarding “TGGGCACCCATATACACACACAAATACAATGATAAA [CACACA_site4762]”, the “gcPBM binding intensity (ln)” value was 6.48.
Consider “TATAAAAATGTGTATGTACACACTTTATTTTTAATA [CACACA_site2532]”, for which the “gcPBM binding intensity (ln)” value stood at 6.38.
The result for “AATTATTTACCCTATACACACAAAACAGACTAAAAA [CACACA_site6688]” reads 6.76; that for “CATATAGTATAAATTTGTACATAAATATATATATAT [XGTACX_site7477]”, 8.91; that for “AAAATTAACGAGTGCACACATATTTAGATAAAATAC [CACACA_site2936]”, 11.3.
The result for “ATATAATCTGAGTGCACACAAATAAATAAACATACA [CACACA_site422]” reads 10.2; that for “TATCAAAATAAATGCACACAAATTGCACATATCTAT [CACACA_site1097]”, 10.7; that for “TTGCATTAATTTATGTGTACATATAAATTTTTATTT [XGTACX_site3060]”, 6.94.
With “ATATATATGTGAAAATCACACATTGCTTATCTGTAA [CACACA_site6044]” the figure was 6.3.
On to “TGAACTCATAGGAAAACACACATATGTGTAATATAT [CACACA_site4267]”, for which the “gcPBM binding intensity (ln)” value stood at 7.27.
The result for “CATATATGTTATATTTAACACACATATAAGGTACAT [CACACA_site8105]” reads 6.51; that for “TTTATTTATTATTAAAGTACTAAAATATATTATTAT [XGTACX_site4887]”, 6.24.
Consider “AAAGTAGGCTTATATGCACACTTTGAAATATTATAA [CACACA_site5117]”, for which the “gcPBM binding intensity (ln)” value worked out at 9.77.
“CTTTTTTTAATATGCACACATATATTTTATATATTA [CACACA_site2077]”: the “gcPBM binding intensity (ln)” value was found to be 10.3.
The result for “GTAATATCAATATAAAGTACACACTATAGTATGTAT [XGTACX_site4714]” reads 6.4; that for “TAATTTTTCCTTTTTGCACACATTAACGTCGACGAA [CACACA_site4025]”, 10.8; that for “TCATACATTTTCCTTGCACACATTTATAATTAATGG [CACACA_site4511]”, 8.55.
The result for “TAATATATTATAAACACATGCACATTAATAATAACT [TGCATGCA_site708]” reads 8.38; that for “GATAATGAATGATGCACACTAAAAATATTCTACAAC [CACACA_site3622]”, 8.94.
The result for “AGTATATATTATATATATATATATATATTATATATG [TGCATGCA_negctrl_site99]” reads 6.59; that for “GTAGTGGTTGAATATACACACATATATATATATATA [CACACA_site2651]”, 9.39; that for “GTATATAATTTATGTGCACACACTCCTATTTTTAGC [CACACA_site49]”, 11.1.
Regarding “ACTAAACTTATATGTACACACATATAACATTAATTT [CACACA_site2258]”, the “gcPBM binding intensity (ln)” value was found to be 6.67.
The result for “ATATATATAAAATGTTGTACATATATATAAATAATA [XGTACX_site1661]” reads 6.15.
With “TTCTTTTCAGAAGGAAAGAATTATAACATATCATAA [XGTACX_negctrl_site548]” the figure was 6.13; with “TTCATATAATTCATCTGTACATATTGATAGTATGCA [XGTACX_site6386]”, 6.29; with “TTTTGAAGTAACAAATAAATAAATAAATATATAAAA [GTGCAC_negctrl_site517]”, 6.53.
The result for “AAAAAAATATATATATATATATATATATTATATATG [GTGCAC_negctrl_site654]” reads 6.87; that for “AAAAAAATCTCCAGTGTGCACAATCACATAATATAT [GTGCAC_site9833]”, 10.8; that for “TTCTTTATTATATGCACACGTACATATAATATATAT [CACACA_site2018]”, 9.96.
Consider “CATTATGTTGTAAATGCACACATACATATACACAGT [CACACA_site8990]”, for which the “gcPBM binding intensity (ln)” value stood at 9.81.
With “AAGAAAATATAAAATGCACACTATAAATTGTATATA [CACACA_site7928]”, the “gcPBM binding intensity (ln)” value was found to be 9.72.
With “TTTTCTCTAAAAAGGTGTACAACTAATAATGCACTG [XGTACX_site6074]” the figure was 10.6; with “TACTTATTATGAAACACACACCAAAACTACAGAATA [CACACA_site6265]”, 7.04; with “TATATATATGAGTATACACACCTGATAAAGGTATAT [CACACA_site5462]”, 6.87.
The result for “ATGCTTTTGTCATGTGCACACACGTATATATTATAT [CACACA_site4163]” reads 11; that for “GTCCTCATCCACTATGCACACAAAAAAGAAATACAC [CACACA_site9131]”, 10.5; that for “AAAATAATCTTATGCACACCAAAAATTTATATAATC [CACACA_site1235]”, 10.6.
The result for “TATGTATTTTTATGCACACATGCGTGGCTTATATAA [CACACA_site387]” reads 10.5; that for “ATATATATATATAATGCACACATTATAAATTATGTA [CACACA_site5802]”, 10.6.
Turning to “AAGGTATGATTAATCACACACATAAATATATATACA [CACACA_site2658]”, the “gcPBM binding intensity (ln)” value was 6.67.
With “TAGAAGTACATATATGCATGTTAATTTTAAAGGAGG [TGCATGCA_site538]” the figure was 6.9; with “TGCCCTAACCATACTACACACACTGCTCAAAATAGT [CACACA_site2219]”, 7.09; with “TAAATATGCTCACAGATGCACTAACACATTTTTATA [GTGCAC_site9997]”, 10.4.
For the sequence “ATATATTAAAAACGATGTACCCTGAACTAAAAAAAA [XGTACX_site4986]”, the “gcPBM binding intensity (ln)” value worked out at 6.52.
As for “ATAATACAAAATACATGTACAAATATTTTTCATATT [XGTACX_site1721]”, the “gcPBM binding intensity (ln)” value came out at 6.43.
With “GTAGACTGAAACCACACACACATATATATATATATT [CACACA_site605]” the figure was 6.93; with “TATCTGTATTTATTCACACATATAAAATATAATTAA [CACACA_site5560]”, 6.36.
